# From the supplement of paper PMC5499739
# The full ranking holds about 16,000 sequences; the median of “Z-score” is about -0.37, and the highest 2% start at about 3.2. This excerpt belongs to a sample that is enriched for the highest values.
# System: RBM10 RRM1-ZnF (GST-tagged construct)
# Test: RNAcompete 7-mer binding Z-score; higher = stronger binding preference
# Experimental: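 RNAcompete: 20 pmol GST-tagged RBM10 RNA-binding constructs were incubated with a designed RNA pool of about 241,000 sequences up to 41 nt (1.5 nmol) on glutathione beads for 30 min at 4 °C and washed. Bound RNAs were identified by microarray hybridisation. Each RNA 7-mer is scored by a one-sided Z-score of its enrichment, computed over probes that contain the 7-mer within longer pool sequences.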
row,Sequence,RNAcompete 7-mer binding Z-score
1,AGCAACA,-0.158
2,AUCCUAC,-0.87
3,GGUUACA,1.26
4,ACUAGGA,0.719
5,UCUGGGG,1.39
6,CACUAGC,-0.633
7,CUAUGGU,-0.116
8,GACGGGG,3.13
9,GACCAUU,-0.915
10,GAGAAGA,1.22
11,GACUUGA,-0.496
12,AGGGUGA,4.19
13,UGUCUCU,-0.649
14,UGAGGCU,0.3
15,ACUAUAC,-0.642
16,CUGGGUG,1.83
17,UGGGUUA,3.28
18,GGGUGCG,2.96
19,AAGGGCG,3
20,AGAAGGA,3.99
21,GGGAUGC,3.06
22,UUGGGGU,3.27
23,UGGGAUA,3.05
24,UCCAACC,-0.805

row,Sequence,RNAcompete 7-mer binding Z-score
1,AGAUAGU,0.0853
2,AGGCAGG,1.8
3,UGUGUGG,1.89
4,AUGGAUA,2.89
5,GACUGGG,2.42
6,AUCUAAC,-0.681
7,GUGGGGG,4.47
8,GGGGGGG,3.4
9,GAGGAGG,2.97
10,GUGUAAA,0.618
11,GGGAGAU,2.7
12,UUAGAGG,1.31
13,AUAAGGA,2.08
14,AAGGUGG,4.39
15,AAUGGGG,4.2
16,CGGCGGA,0.862
17,AAUGGGC,2.5
18,AGGGAUA,4.2
19,CGGUAAG,1.26
20,AUACACC,-0.795
21,GAUACGU,-0.022
22,GGGAGUG,3.73
23,AGGGAGG,3.68
24,AUUGGGG,3.01

row,Sequence,RNAcompete 7-mer binding Z-score
1,AGAUGGA,2.97
2,GGGAUAA,3.48
3,UGGGGGU,3.87
4,ACGGGUA,2.05
5,GGGGGAA,3.15
6,GUUGGAA,1.84
7,GAAGGCA,1.7
8,UAUGGGU,2.81
9,AUUGAGG,1.63
10,CGAGCGU,0.0495
11,CAUAGGG,1.51
12,GAGCUGG,1.88
13,UGAGGGC,2.27
14,CAGGGCG,2.02
15,UGAUGGU,1.87
16,CAGGGUU,2.15
17,AUAGGGA,2.86
18,AUCCGAU,-0.717
19,CGGUGGA,2.43
20,GCAAGGA,2.4
21,UAGGGGC,2.25
22,AAGGUGA,3.66
23,GGUAGGA,3.4
24,CAGGAGA,1.93

row,Sequence,RNAcompete 7-mer binding Z-score
1,GUCAGCC,-0.448
2,GGAAGGC,2.63
3,GGAUGAA,2.16
4,AUGGGUU,2.89
5,GUGGAAC,1.61
6,UUUGGGU,2.47
7,GCUUCCC,-0.665
8,UGGGUGC,2.92
9,AACGGGG,3.45
10,AUGAGGC,0.969
11,UUGGGGC,1.95
12,GAUAGUC,-0.279
13,GUAUGGA,2.12
14,GUGGGUG,4.14
15,AAGGGAG,3.99
16,UGGGUUU,2.64
17,AUGGGGC,2.81
18,CAAGUAA,-0.275
19,UCCAACU,-0.85
20,UAAGGGU,3.44
21,GACUCUA,-0.642
22,UACAAGA,-0.295
23,CGGGAUA,1.56
24,CCUGAGG,0.339

row,Sequence,RNAcompete 7-mer binding Z-score
1,GGGAGCG,3.35
2,UCGGGUA,1.4
3,UGGGGCA,3.56
4,CCCGCUC,-0.552
5,AAGCAUG,-0.035
6,GCUCCCA,-0.574
7,UUGGGUU,2.66
8,UAUGCCC,-0.6
9,AGUAGGG,4.16
10,CCCAAUG,-0.662
11,GCAAGGG,3.46
12,CGACGGG,1.62
13,GGGGUGC,2.92
14,UCUGGGU,0.81
15,UUGAACG,-0.139
16,UAUAGGG,2.69
17,CAAAGGU,1.15
18,UCCCUUU,-0.912
19,CACUCGC,-0.604
20,AUCUUAU,-0.863
21,GGCCUGC,-0.428
22,CGCUAUC,-0.668
23,GGUUUGG,3.62
24,AUACAAU,-0.539

row,Sequence,RNAcompete 7-mer binding Z-score
1,UGGGAAG,4.03
2,GAAUGGC,1.27
3,CGGUGGU,1.64
4,ACGCCGC,-0.633
5,CGCGGGA,1.05
6,GGGGUAU,3.17
7,GUCCGGU,0.082
8,UGGGAGG,4.4
9,AGAAGGC,0.699
10,UGGGUAA,2.97
11,GCGCAAA,-0.181
12,AUGGAGG,4.22
13,GUUUGGA,1.36
14,CCGAAGG,0.179
15,UGGUACG,1.43
16,AUAGAGG,1.55
17,AGAUGUG,0.936
18,UGGGCUG,1.83
19,UGCGACA,-0.145
20,GGAGGUU,2.51
21,CUUGGGU,1.38
22,CGCGGGG,2.15
23,GAGGUGU,2.37
24,UGUUGAG,0.716

row,Sequence,RNAcompete 7-mer binding Z-score
1,ACGAGGU,0.959
2,GUGUCCA,-0.457
3,AUGGGCA,2.11
4,AUAGGCA,0.686
5,AUGGAGU,2.63
6,AGGGGAG,2.9
7,UGAGCGG,2.38
8,AUGGGAU,3.45
9,UGGGGUU,3.29
10,AGGGGUC,1.98
11,UUUUGAU,-0.629
12,AGUUAGU,-0.0642
13,UCUAUAC,-0.821
14,UAUAUAA,-0.519
15,UGUCCAC,-0.558
16,GGGGUUG,3.76
17,GAAGGCU,0.621
18,UCCUUUG,-0.876
19,GUCCAGA,-0.474
20,GCAGCGC,-0.178
21,ACUCUUU,-0.844
22,AGAGGUG,2.04
23,AUUGGGA,2.83
24,UCUUAUC,-0.86

row,Sequence,RNAcompete 7-mer binding Z-score
1,GAGACCA,-0.126
2,UUACAAA,-0.305
3,CGGAAAG,1.84
4,UAGAUGG,2.26
5,GCGAGGG,3.54
6,GGAGGAA,2.93
7,UUUCUUA,-0.727
8,GGUAGUG,2.47
9,UAUGGGA,2.85
10,CUCAGGU,-0.0447
11,UUGGUUC,-0.344
12,GUGGCGG,3.26
13,CGGAGGG,2.91
14,GGGUGAA,3.87
15,AGAAGUA,0.173
16,CAGGGUG,3.21
17,GGUGGAA,3.81
18,GCAGGCA,0.495
19,CUGGGUA,2.13
20,CUAUUGC,-0.714
21,CCUUGUA,-0.733
22,GGUAGCC,0.784
23,AGCAUGA,-0.119
24,UGGGUGA,3.38

row,Sequence,RNAcompete 7-mer binding Z-score
1,GAAGGAA,4.56
2,CCAGACC,-0.642
3,AGAAUCC,-0.785
4,UUGGGAA,2.12
5,UCCGGCG,-0.275
6,UAGCGAG,0.826
7,UGGGUGU,3.53
8,CGUGGGU,2.81
9,AGGGGCG,2.28
10,AGUACAA,-0.158
11,AGAUAGG,2.44
12,GAUGGUC,0.563
13,CGGGGAU,2.5
14,AGGGGUA,3.69
15,GCGGGAA,2.66
16,CGGGUAA,1.89
17,CUGUACU,-0.743
18,UUCCCGC,-0.759
19,GUCCGAC,-0.662
20,AAACUAG,-0.327
21,AUGGACG,2.69
22,AAGUGGA,3.31
23,AUCCCGG,-0.513
24,GUCUUUA,-0.652

row,Sequence,RNAcompete 7-mer binding Z-score
1,UCGGGAG,1.12
2,CAGAAGG,1.57
3,UCGCGUA,-0.532
4,GUGGUGG,3.9
5,CGGUGAG,1.42
6,CGGGAAA,2.41
7,GAGAAGG,4.53
8,GAUGAGG,3.56
9,AGUGGUA,2.01
10,GUGACGG,2.02
11,GGAGUGA,2.38
12,CGGGGUC,2.14
13,AGUGGGC,2.67
14,GGGGAGA,3.3
15,AGGGCAG,2.11
16,GGGACGG,3.45
17,ACACGGC,-0.191
18,AGGAGGC,1.37
19,GGUAUGG,4.22
20,UUGGGGA,2.82
21,CGGGAGA,1.24
